Test results taken from PubChem BioAssay (NCATS).
Activity calls are given as the source filed them. Where a call stands in place of a potency, no number is given. Calls follow the shape of the dose curve; as a rule, active = well fitted curve in the direction sought with a large enough effect; inconclusive = small, poorly fitted or top-dose-only effect, or another doubt; inactive = no such curve, though single readings can be large or run the other way.

Assay: qHTS for compounds that reverse cellular toxicity of Amyloid beta (A-beta) peptide in yeast: LOPAC Validation Assay (AID 720559)
Conditions: yeast expressing A-beta; Potency: rescue of growth toxicity; series mostly up to 46.1 µM
Procedure, shortened: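 OD600 growth readout after 48 hr at 30 C; A-beta-toxic yeast plus pinned compounds in medium. Normalization: DMSO = negative, equimolar FeCl3 + clioquinol = positive.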

**Q.** For `CC(N)C(=O)OC(C)(C)Cc1ccc(Cl)cc1` (stereo not given), which Potency is on record?
**A.** The Potency was “inactive”.

**Q.** For `OC[C@H]1O[C@@H](n2cnc3c(NC4CCCC4)ncnc32)[C@H](O)[C@@H]1O`, which Potency is on record?
**A.** The Potency was “inactive”.

**Q.** Which Potency does the source give for `CCCN(CC1CC1)c1nc(C)nc(Nc2c(Cl)cc(Cl)cc2Cl)c1Cl` here?
**A.** Its Potency is “inactive”.

**Q.** Which Potency does the source give for `O=[N+]([O-])c1ccc(CSc2ncnc3c2ncn3[C@@H]2O[C@H](CO)[C@@H](O)[C@H]2O)cc1` here?
**A.** The Potency was “inactive”.

**Q.** With `O=c1[nH]c2cc([N+](=O)[O-])c([N+](=O)[O-])cc2[nH]c1=O` as the molecule, how does the Potency read?
**A.** The Potency was “inactive”.

**Q.** For `CCCCCC(O)c1cccc(OCc2ccc3ccccc3n2)c1` (stereo not given), which Potency is on record?
**A.** The Potency was “inactive”.

**Q.** For `O=C(c1cc(O)c(O)c([N+](=O)[O-])c1)c1ccccc1F`, which Potency is on record?
**A.** Its Potency is “inactive”.

**Q.** Which Potency does the source give for `CN1C2CCC1CC(OC(=O)C(O)c1ccccc1)C2` (stereo not given) here?
**A.** Its Potency is “inactive”.

**Q.** For `NC(=S)NCCC[C@H](N)C(=O)O`, which Potency is on record?
**A.** Its Potency is “inactive”.

**Q.** For `CC(COc1ccc(/C=C/c2ccccc2)cc1)[N+](C)(C)C` (stereo not given), which Potency is on record?
**A.** Its Potency is “inactive”.

**Q.** Which Potency does the source give for `O=Nc1ccc2oc(=O)ccc2c1` here?
**A.** Its Potency is “inactive”.

**Q.** For `COc1ccccc1N1CCN(CCN(C(=O)c2ccc(I)cc2)c2ccccn2)CC1`, which Potency is on record?
**A.** The Potency was “inactive”.

**Q.** For `C[C@@H](NC(=O)/C(C#N)=C/c1ccc(O)c(O)c1)c1ccccc1`, which Potency is on record?
**A.** The Potency was “inactive”.

**Q.** For `COc1ccc2c(c1)CCC1C2CC[C@@]2(C)C1CC[C@@H]2NCCCCCCN1C(=O)CCC1=O` (stereo not given in full), which Potency is on record?
**A.** Its Potency is “inactive”.

**Q.** For `C=C[C@@H]1CN2CC[C@@H]1C[C@H]2[C@H](O)c1ccnc2ccc(OC)cc12`, which Potency is on record?
**A.** Its Potency is “inactive”.

**Q.** With `Cn1c(=O)c2[nH]c(-c3ccccc3)nc2n(C)c1=O` as the molecule, how does the Potency read?
**A.** The Potency was “inactive”.

**Q.** For `CCc1c(C(=O)NCCc2ccc(N3CCCCC3)cc2)[nH]c2ccc(Cl)cc12`, which Potency is on record?
**A.** The Potency was “inactive”.

**Q.** With `Clc1ccc(N2CCN(Cc3cc4ccccn4n3)CC2)cc1` as the molecule, how does the Potency read?
**A.** Its Potency is “inactive”.

**Q.** Which Potency does the source give for `O=C1O/C(=C/Br)CCC1c1cccc2ccccc12` (stereo not given) here?
**A.** Its Potency is “inactive”.

**Q.** With `CO/N=C(\C(=O)N[C@@H]1C(=O)N2C(C(=O)O)=C(COC(C)=O)CS[C@H]12)c1csc(N)n1` as the molecule, how does the Potency read?
**A.** Its Potency is “inactive”.

**Q.** With `OC[C@H]1O[C@@H](n2cnc3c(NC4CCCCC4)ncnc32)[C@H](O)[C@@H]1O` as the molecule, how does the Potency read?
**A.** The Potency was “inactive”.

**Q.** For `C[C@@H](CN1CCC(Cc2ccccc2)CC1)[C@@H](O)c1ccc(O)cc1`, which Potency is on record?
**A.** The Potency was “inactive”.

**Q.** With `C[N+]1(C)CCC(OC(=O)C(c2ccccc2)c2ccccc2)CC1` as the molecule, how does the Potency read?
**A.** The Potency was “inactive”.

**Q.** For `CNC(=O)[C@H]1O[C@@H](n2cnc3c(NCc4ccc(N)cc4)ncnc32)[C@H](O)[C@@H]1O`, which Potency is on record?
**A.** Its Potency is “inactive”.

**Q.** For `NC(CCCP(=O)(O)O)C(=O)O` (stereo not given), which Potency is on record?
**A.** Its Potency is “inactive”.

**Q.** Which Potency does the source give for `N=C(N)SCCc1ccc(CCSC(=N)N)cc1` here?
**A.** The Potency was “inactive”.

**Q.** With `NCCNC(=O)c1ncsc1-c1cccc(F)c1` as the molecule, how does the Potency read?
**A.** Its Potency is “inactive”.

**Q.** With `CCOC(=O)N1CCN(/[N+]([O-])=N/Oc2ccc([N+](=O)[O-])cc2[N+](=O)[O-])CC1` as the molecule, how does the Potency read?
**A.** The Potency was “inactive”.

**Q.** With `CCCCCCCCCCCCCCCC(=O)OC(CC(=O)O)C[N+](C)(C)C` (stereo not given) as the molecule, how does the Potency read?
**A.** Its Potency is “inactive”.

**Q.** With `CN(C)c1ccc(/C=C2\C(=O)Nc3ccccc32)cc1` as the molecule, how does the Potency read?
**A.** Its Potency is “inactive”.

**Q.** For `NCCCS(=O)(=O)O`, which Potency is on record?
**A.** The Potency was “inactive”.

**Q.** Which Potency does the source give for `COc1ccc(NC(=O)/C=C/c2ccc(Cl)cc2)cc1` here?
**A.** Its Potency is “inactive”.

**Q.** For `N#C/C(=C\c1ccc(O)c(O)c1)C(=O)NCCCc1ccccc1`, which Potency is on record?
**A.** The Potency was “inactive”.

**Q.** For `COc1cc2nc(N3CCN(C(=O)OCc4ccccc4)C(C(=O)NC(C)(C)C)C3)nc(N)c2cc1OC` (stereo not given), which Potency is on record?
**A.** The Potency was “inactive”.

**Q.** For `CC(=O)N[C@H](C(=O)O)C(C)(C)SN=O`, which Potency is on record?
**A.** Its Potency is “inactive”.
